# According to PubChem BioAssay AID1159580 (chemical genetic matrix, 2015):
# Where “and” joins values, the source holds several entries; their conditions need not be identical. Equal entries are not always repeated. Hit rate of the full screen: of about 5,500 compounds, about 2,000 (36%) were called active. Inconclusive results (about 18%) are left out. Cut-off read from the data, not from the text of the source: active = normalized growth mostly below about 0.91 (no sharp cut-off); inconclusive = no clear call, values can overlap the other calls; inactive = mostly above about 0.92. The list shows a part of the results.
# Assay: chemical genetic growth profiling, strain panel (AID 1159580);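 note: tested at 20 µM; growth read once vehicle control cultures reached saturation at 30 °C; 1 = growth at the plate median or of vehicle wells; lower values mean less growth of the strain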
# Details: S. cerevisiae deletion strains, growth OD
structure (smiles),measurement,setting,value
C[n+]1cc2c3c(ccc2c2ccc4cc5c(cc4c21)OCO5)OCO3,normalized growth,"locus YAL013W, strain DEP1, stronger effect = lower value",0.06 (active) and 0.0669 (active)
same,normalized growth,"locus YAL021C, strain ccr4, stronger effect = lower value",0.823 (active)
same,normalized growth,"locus YAL026C, strain drs2, stronger effect = lower value",0.657 (active)
same,normalized growth,"locus YAL030W, strain snc1, stronger effect = lower value",0.676 (active)
same,normalized growth,"locus YBL061C, strain skt5, stronger effect = lower value",0.627 (active)
same,normalized growth,"locus YBR009C, strain hhf1, stronger effect = lower value",0.268 (active)
same,normalized growth,"locus YBR021W, strain FUR4, stronger effect = lower value",0.146 (active)
same,normalized growth,"locus YBR023C, strain chs3, stronger effect = lower value",0.592 (active)
same,normalized growth,"locus YBR171W, strain sec66, stronger effect = lower value",0.983 (inactive)
same,normalized growth,"locus YBR229C, strain ROT2, stronger effect = lower value",0.0617 (active)
same,normalized growth,"locus YBR231C, strain swc5, stronger effect = lower value",0.326 (active)
same,normalized growth,"locus YBR279W, strain paf1, stronger effect = lower value",0.674 (active)
same,normalized growth,"locus YCL011C, strain gbp2, stronger effect = lower value",0.34 (active)
same,normalized growth,"locus YCL016C, strain dcc1, stronger effect = lower value",0.535 (active)
same,normalized growth,"locus YCL029C, strain bik1, stronger effect = lower value",0.0684 (active)
same,normalized growth,"locus YCL061C, strain MRC1, stronger effect = lower value",0.672 (active)
same,normalized growth,"locus YCL069W, strain vba3, stronger effect = lower value",0.596 (active)
same,normalized growth,"locus YCR088W, strain abp1, stronger effect = lower value",0.802 (active)
same,normalized growth,"locus YDL005C, strain med2, stronger effect = lower value",0.711 (active)
same,normalized growth,"locus YDL035C, strain GPR1, stronger effect = lower value",0.057 (active)
same,normalized growth,"locus YDL040C, strain nat1, stronger effect = lower value",0.858 (active)
same,normalized growth,"locus YDL074C, strain BRE1, stronger effect = lower value",0.0875 (active)
same,normalized growth,"locus YDL101C, strain DUN1, stronger effect = lower value",0.0699 (active)
same,normalized growth,"locus YDL134C, strain PPH21, stronger effect = lower value",0.0603 (active)
same,normalized growth,"locus YDL185W, strain tfp1, stronger effect = lower value",0.914 (inactive)
same,normalized growth,"locus YDL192W, strain arf1, stronger effect = lower value",0.0735 (active)
same,normalized growth,"locus YDR001C, strain nth1, stronger effect = lower value",0.928 (inactive)
same,normalized growth,"locus YDR069C, strain doa4, stronger effect = lower value",0.902 (inactive)
same,normalized growth,"locus YDR101C, strain arx1, stronger effect = lower value",0.0711 (active)
same,normalized growth,"locus YDR137W, strain rgp1, stronger effect = lower value",0.692 (active)
same,normalized growth,"locus YDR150W, strain NUM1, stronger effect = lower value",0.0564 (active)
same,normalized growth,"locus YDR159W, strain sac3, stronger effect = lower value",0.62 (active)
same,normalized growth,"locus YDR162C, strain NBP2, stronger effect = lower value",0.0557 (active)
same,normalized growth,"locus YDR195W, strain ref2",1.09 (inactive)
same,normalized growth,"locus YDR297W, strain sur2, stronger effect = lower value",0.609 (active)
same,normalized growth,"locus YDR318W, strain mcm21, stronger effect = lower value",0.0705 (active)
same,normalized growth,"locus YDR334W, strain swr1, stronger effect = lower value",0.46 (active)
same,normalized growth,"locus YDR335W, strain msn5, stronger effect = lower value",0.714 (active)
same,normalized growth,"locus YDR363W, strain ESC2, stronger effect = lower value",0.0888 (active)
same,normalized growth,"locus YDR388W, stronger effect = lower value",0.0658 (active)
same,normalized growth,"locus YDR392W, strain spt3, stronger effect = lower value",0.11 (active)
same,normalized growth,"locus YDR502C, strain sam2, stronger effect = lower value",0.0731 (active)
same,normalized growth,"locus YEL003W, strain gim4, stronger effect = lower value",0.668 (active)
same,normalized growth,"locus YEL037C, strain rad23, stronger effect = lower value",0.797 (active)
same,normalized growth,"locus YEL061C, strain CIN8 (second series), stronger effect = lower value",0.7 (active)
same,normalized growth,"locus YEL061C, strain CIN8, stronger effect = lower value",0.0546 (active)
same,normalized growth,"locus YER002W, strain NOP16, stronger effect = lower value",1.01 (inactive)
same,normalized growth,"locus YER015W, strain faa2, stronger effect = lower value",0.516 (active)
same,normalized growth,"locus YER016W, strain bim1, stronger effect = lower value",0.788 (active)
same,normalized growth,"locus YER110C, stronger effect = lower value",0.0876 (active)
same,normalized growth,"locus YER111C, strain swi4, stronger effect = lower value",0.847 (active)
same,normalized growth,"locus YER155C, strain BEM2 (second series), stronger effect = lower value",0.442 (active)
same,normalized growth,"locus YER155C, strain BEM2, stronger effect = lower value",0.0755 (active)
same,normalized growth,"locus YER167W, strain BCK2, stronger effect = lower value",0.0605 (active)
same,normalized growth,"locus YFR010W, strain ubp6, stronger effect = lower value",0.898 (active)
same,normalized growth,"locus YGL078C, strain dbp3, stronger effect = lower value",0.907 (active)
same,normalized growth,"locus YGL086W, strain mad1, stronger effect = lower value",0.0683 (active)
same,normalized growth,"locus YGL167C, strain pmr1, stronger effect = lower value",0.974 (inactive)
same,normalized growth,"locus YGL173C, strain kem1, stronger effect = lower value",0.772 (active)
same,normalized growth,"locus YGL227W, strain vid30, stronger effect = lower value",0.519 (active)
same,normalized growth,"locus YGL240W, strain doc1, stronger effect = lower value",0.396 (active)
same,normalized growth,"locus YGL248W, strain PDE1, stronger effect = lower value",0.0602 (active)
same,normalized growth,"locus YGL253W, strain hxk2, stronger effect = lower value",0.501 (active)
same,normalized growth,"locus YGR078C, strain PAC10, stronger effect = lower value",0.0588 (active)
same,normalized growth,"locus YGR135W, strain pre9, stronger effect = lower value",0.0753 (active)
same,normalized growth,"locus YGR229C, strain SMI1, stronger effect = lower value",0.0651 (active)
same,normalized growth,"locus YGR252W, strain gcn5, stronger effect = lower value",0.18 (active)
same,normalized growth,"locus YHR013C, strain ard1, stronger effect = lower value",0.319 (active)
same,normalized growth,"locus YHR027C, strain rpn1, stronger effect = lower value",0.73 (active)
same,normalized growth,"locus YHR030C, strain SLT2, stronger effect = lower value",0.0584 (active) and 0.981 (inactive)
same,normalized growth,"locus YHR079C, strain IRE1 (second series), stronger effect = lower value",0.0663 (active)
same,normalized growth,"locus YHR079C, strain IRE1, stronger effect = lower value",0.985 (inactive)
same,normalized growth,"locus YHR094C, strain hxt1, stronger effect = lower value",0.0664 (active)
same,normalized growth,"locus YHR129C, strain ARP1, stronger effect = lower value",0.0634 (active)
same,normalized growth,"locus YHR142W, strain chs7, stronger effect = lower value",0.348 (active)
same,normalized growth,"locus YHR200W, strain rpn10, stronger effect = lower value",0.0675 (active)
same,normalized growth,"locus YIL066C, strain RNR3, stronger effect = lower value",0.0586 (active)
same,normalized growth,"locus YIL073C, strain SPO22, stronger effect = lower value",0.133 (active)
same,normalized growth,"locus YIL125W, strain kgd1, stronger effect = lower value",0.915 (active)
same,normalized growth,"locus YIR030C, strain dcg1, stronger effect = lower value",0.0697 (active)
same,normalized growth,"locus YJL092W, strain hpr5, stronger effect = lower value",0.793 (active)
same,normalized growth,"locus YJL095W, strain BCK1 (second series), stronger effect = lower value",0.467 (active)
same,normalized growth,"locus YJL095W, strain BCK1, stronger effect = lower value",0.073 (active) and 0.976 (inactive)
same,normalized growth,"locus YJL115W, strain asf1, stronger effect = lower value",0.881 (active)
same,normalized growth,"locus YJL129C, strain trk1, stronger effect = lower value",0.309 (active)
same,normalized growth,"locus YJL134W, strain LCB3, stronger effect = lower value",0.0573 (active)
same,normalized growth,"locus YJL154C, strain vps35, stronger effect = lower value",0.962 (inactive)
same,normalized growth,"locus YJL164C, strain tpk1, stronger effect = lower value",0.363 (active)
same,normalized growth,"locus YJL166W, strain qcr8, stronger effect = lower value",0.242 (active)
same,normalized growth,"locus YJL168C, strain set2, stronger effect = lower value",0.0819 (active)
same,normalized growth,"locus YJL187C, strain SWE1 (second series), stronger effect = lower value",0.0606 (active)
same,normalized growth,"locus YJL187C, strain SWE1, stronger effect = lower value",0.618 (active)
